A549 tox: kills or reduces viability of A549 cells in Nrf2 counter-screen; AID 504648; A549 ARE-Fluc cells, CellTiter-Fluor viability, 18-24 h; 0.16% of 390,000 active; Potency, µM (highest dose often 46 µM), hits mostly inhibitors
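A549 ARE-Fluc cells in 5% FBS OPTI-MEM, 5000 cells/well, rested 2 h then exposed to compounds in concentration-response for 18-24 h at 37 °C. Viability by CellTiter-Fluor fluorescence (Ex 405/Em 525) after 30 min; luciferase luminescence (BugLite, 15 min, RT) read afterwards.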
Nrf2 inh: blocks Nrf2 signaling | A549 ARE-Fluc reporter, luciferase luminescence, 18-24 h | Potency, µM (highest dose often 46 µM), hits mostly inhibitors | 2.1% of 360,000 active | AID 504444; note: nearly all actives have a fitted effect of over 60% in size
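A549 ARE_Fluc cells (5000/well, 5% FBS OPTI-MEM) pre-incubated 2 h, then treated with compounds 18-24 h at 37C/5% CO2 in concentration-response. CellTiter-Fluor viability read first; BugLite luciferase luminescence after 15 min at room temperature gives Nrf2 activity.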
Rango complex inh: prevents formation of the Rango-importin beta complex; Rango CFP/YFP FRET sensor + importin beta, 45 min; 0.031% of 340,000 active; Q14974; Potency, µM (doses to about 92.2 µM); calls by dose curve; note: nearly all actives have a fitted effect of over 15% in size
Target sequence (Q14974 whole entry, looked up): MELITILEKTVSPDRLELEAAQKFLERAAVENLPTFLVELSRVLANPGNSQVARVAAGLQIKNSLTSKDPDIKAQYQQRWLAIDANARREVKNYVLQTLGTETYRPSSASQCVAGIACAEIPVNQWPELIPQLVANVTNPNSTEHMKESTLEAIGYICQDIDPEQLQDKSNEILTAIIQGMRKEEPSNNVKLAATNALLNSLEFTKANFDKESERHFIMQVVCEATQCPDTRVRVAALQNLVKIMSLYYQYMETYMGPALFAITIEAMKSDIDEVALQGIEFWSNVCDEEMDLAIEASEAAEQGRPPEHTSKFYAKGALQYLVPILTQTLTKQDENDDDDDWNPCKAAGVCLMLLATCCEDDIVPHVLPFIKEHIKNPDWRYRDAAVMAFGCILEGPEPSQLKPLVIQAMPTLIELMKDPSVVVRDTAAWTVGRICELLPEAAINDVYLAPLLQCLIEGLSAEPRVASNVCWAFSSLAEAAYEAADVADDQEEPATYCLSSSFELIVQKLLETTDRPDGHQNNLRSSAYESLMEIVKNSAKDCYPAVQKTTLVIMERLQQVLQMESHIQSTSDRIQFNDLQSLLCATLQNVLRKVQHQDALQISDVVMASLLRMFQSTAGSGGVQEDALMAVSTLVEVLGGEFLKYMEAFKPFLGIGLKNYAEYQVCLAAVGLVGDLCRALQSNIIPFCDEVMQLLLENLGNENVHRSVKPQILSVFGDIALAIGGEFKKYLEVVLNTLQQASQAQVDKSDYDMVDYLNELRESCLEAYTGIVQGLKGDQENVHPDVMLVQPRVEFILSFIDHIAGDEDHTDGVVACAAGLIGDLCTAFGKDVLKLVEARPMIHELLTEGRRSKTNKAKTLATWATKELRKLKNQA
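FRET biosensor (snurportin 1 IBB flanked by EYFP and cerulean), 50 nM, with compound 5 min, then 0.125 microM importin beta in PBS, 1 mM DTT, 0.02% Tween-20, 0.1% BSA. CFP/YFP ratio read after 45 min at room temperature; pre-read flags interference.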
Rango dissoc inh: inhibitors of RanGTP-induced Rango-importin beta complex dissociation; Potency, µM (series often up to 46.1 µM); Biochemical FRET Rango-importin beta, RanGTP-induced dissociation; AID 540253; 0.071% of 340,000 active; O95149+P62826; calls by dose curve; note: nearly all actives have a fitted effect of over 45% in size
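Quantitative HTS using a FRET biosensor: 0.1 uM Rango, 0.25 uM importin beta, 0.6 uM Ran, 2 mM GTP, 0.2 uM RCC1 final, PBS with DTT, Tween-20 and BSA. Post-read taken 45 min after Ran addition.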
Nrf2 activator: activators of Nrf2 (ARE) signaling; AREc32 ARE-luciferase reporter (MCF7-derived line), luminescence, 24 h; 0.31% of 410,000 active; Potency, µM (titrated, usually from 46.1 µM), usual class: activators; AID 624171; note: nearly all actives have a fitted effect of over 65% in size
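AREc32 cells carrying an ARE-driven firefly luciferase, 1000 cells/well in OPTI-MEM with 5% FBS, dosed after overnight attachment and incubated 24 hr at 37 deg C. Steady-Glo luminescence read after 30 min at RT.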
Large screens that a line does not name were inactive. Hits are enriched below; roughly 2.3% of the tested compounds scored in any of these assays. Unless noted, calls come from the whole dose curve; as a rule, active = well fitted curve in the direction sought with a large enough effect; inconclusive = small, poorly fitted or top-dose-only effect, or another doubt; inactive = no such curve, though single readings can be large; an effect the other way counts as inactive or inconclusive.

CC(=O)CSc1ncnc2sc3c(c12)CCC(C)C3 (centres undefined)	none
C[C@@H]1C[C@H]2[C@@H]3C[C@H](F)C4=CC(=O)C=C[C@]4(C)[C@@]3(Cl)[C@@H](O)C[C@]2(C)[C@H]1C(=O)COC(=O)C(C)(C)C	Nrf2 inh 0.0065µM
COc1ccc(-c2ccc(-c3noc(C(C)C)n3)c(OC)n2)cc1	Rango complex inh inconclusive, Rango dissoc inh 0.0082µM
COc1ccc(C(=O)Nc2nc3ccccc3s2)c(OC)c1	Nrf2 inh 7.3µM
CC1(C)C(CSc2nc3ccccc3[nH]2)C1(Cl)Cl (centres undefined)	A549 tox inconclusive, Nrf2 inh inconclusive
COCCN(C(=O)c1ccc2c(c1)S(=O)(=O)N=C1CCCCCN12)c1c(N)n(CC(C)C)c(=O)[nH]c1=O	none
Cc1cc(C(=O)N2CCN(c3cccc(Cl)c3)CC2)c2c(C)nn(-c3ccccc3Cl)c2n1	Nrf2 inh 18µM (no result: Rango complex inh, Rango dissoc inh)
Cc1ccc(NC(=O)CSc2nnc(C3CC3)n2C)cc1S(=O)(=O)N1CCCCC1	Nrf2 inh 15µM
COc1ccc(Nc2nc3ccc(Cl)cc3n3nnnc23)cc1OC	none (no result: Rango complex inh, Rango dissoc inh)
CCCCOc1cccc(C(=O)Nc2cccc(-c3nc4ncccc4o3)c2C)c1	Nrf2 inh 16µM (no result: Rango complex inh, Rango dissoc inh)
COc1ccc(-c2nc(CSCC(=O)N3CCN(C)CC3)c(C)o2)cc1OC	none
O=C(/C=C/c1ccccc1[N+](=O)[O-])c1ccccc1Br	A549 tox inconclusive, Nrf2 inh 16µM, Rango complex inh inconclusive
Cc1ccc(O)c(NC(=O)CSc2n[nH]c(C)c2[N+](=O)[O-])c1	Nrf2 activator 11µM
COc1ccc(CN2CC(=O)N(c3ccc(C)cc3C)C2=S)cc1OC	Nrf2 inh 13µM
CCCn1c2c(c(=N)c3c1CCC3)CCC2	Nrf2 inh 7.31µM
Cc1ccc(S(=O)(=O)N2CCN(C(=O)COC(=O)CCOc3ccccc3)CC2)c(C)c1	none
CC(=O)NC(C)(c1ccccc1)c1nc(-c2csc3ccccc23)cs1 (centres undefined)	none (no result: A549 tox, Nrf2 inh, Rango complex inh, Rango dissoc inh)
Cc1c(Cl)cccc1NC(=O)c1cc(-c2ccco2)on1	Nrf2 inh inconclusive, Nrf2 activator 13µM
O=S(=O)(/C=C/c1ccccc1)Oc1ccccc1	Nrf2 activator 13µM
CCOC(=O)[C@H]1[C@H]2COc3ccc(Br)cc3[C@H]2N2C(=O)CN(Cc3ccc(Cl)cc3)C(=O)[C@@]12C	Nrf2 inh 26µM
O=C(NC(=S)Nc1cc(C(F)(F)F)ccc1Cl)c1ccccc1	Nrf2 inh inconclusive, Nrf2 activator 3.2µM
Cc1ccc(NC(=O)c2ccc(-c3nn(C)c(=O)c4ccccc34)cc2)cc1	Nrf2 inh inconclusive
O=C(CCSc1nnc(-c2ccncc2)o1)Nc1cccc(Cl)c1	Nrf2 inh 20.6µM
CCN(CC)CCNC(=O)C(=O)NCC(c1cccnc1)N1CCN(c2ccc(F)cc2)CC1 (centres undefined)	none (no result: Rango complex inh, Rango dissoc inh)
O=C(O)CN1C(=O)/C(=C/c2ccc(-c3cccc(Cl)c3)o2)SC1=S	none (no result: Rango complex inh, Rango dissoc inh, Nrf2 activator)
Cc1cnc(NC(=O)c2nn(C)cc2[N+](=O)[O-])s1	Nrf2 inh inconclusive
CCC(=O)NC(c1ccc(Br)o1)c1cc(Cl)c2cccnc2c1O (centres undefined)	Nrf2 inh inconclusive (no result: Rango complex inh, Rango dissoc inh, Nrf2 activator)
CCOC(=O)C1=C(COC(=O)C2(C)CC2(Cl)Cl)NC(=O)NC1c1ccccc1 (centres undefined)	none
COc1ccc(S(=O)(=O)N2CCCCCC2)cc1N(C)S(=O)(=O)c1ccccc1	Nrf2 inh 23µM, Rango complex inh inconclusive
CCN(C(C)=O)c1cnc(C=NNC(N)=S)c2ccccc12	A549 tox inconclusive, Nrf2 inh 8.2µM
CCN(C(=O)CSc1ncnc2sc(C)c(C)c12)C1CCS(=O)(=O)C1 (centres undefined)	Nrf2 inh 13µM
CCC1Nc2ncnc(N3CCc4ccccc4C3)c2N(Cc2ccc(Br)cc2)C1=O (centres undefined)	none (no result: A549 tox, Nrf2 inh, Rango complex inh, Rango dissoc inh)
Cc1cccc(-c2nc(CSCC(=O)N3CCN(c4ccccc4)CC3)c(C)o2)c1	Nrf2 inh 23µM (no result: Rango complex inh, Rango dissoc inh)
COc1cc(/C=C/c2[nH]c(=O)[nH]c(=O)c2[N+](=O)[O-])cc([N+](=O)[O-])c1O	A549 tox 16µM
CCOC(=O)c1nc(N2CCN(C(=O)OCC)CC2)c2c3c(sc2n1)CCCC3	Nrf2 inh 26µM
CCN(CC)C(=O)c1csc(Nc2ccc(C)cc2)n1	none
CCN(CC)C(=O)c1sc2nc(-c3ccccn3)[nH]c(=O)c2c1C	none
Cc1cccc(CSC(Nc2ccc(F)cc2)=C(C#N)C#N)c1	Nrf2 inh 18µM
COc1cccc(C(C)NC(=O)c2c(F)cccc2Cl)c1 (centres undefined)	none
O=C(Oc1ccc(Cl)c(Cl)c1)C1=CC=CN2CCS(=O)(=O)N=C12	none
O=C(/C=C\c1ccccc1[N+](=O)[O-])Nc1ccccc1	Nrf2 inh inconclusive, Nrf2 activator 11µM
Cc1noc(C)c1CSc1nc2sc3c(c2c(=O)n1C)CCCC3	A549 tox inconclusive, Nrf2 inh inconclusive
Cn1nnnc1SCCNCc1ccc(OCc2ccc(Cl)cc2)cc1	Nrf2 inh inconclusive (no result: Rango complex inh, Rango dissoc inh)
O=C(CSc1ccc(-c2ccco2)nn1)N1CCCC1	Nrf2 activator 10µM
O=C(COc1ccc(S(=O)(=O)N2CCOCC2)cc1)Nc1ccc(Br)cc1	Nrf2 inh inconclusive
COc1ccc(OC)c(C2=Nn3c(nnc3C3CCCCC3)SC2)c1	Nrf2 inh 21µM
Cn1c(SCC(=O)N2CCCC2=O)nc2ccccc21	none
COc1ccc(C)cc1Nc1n[n+](-c2ccccc2)c(-c2ccc(N(C)C)cc2)s1	Nrf2 inh inconclusive, Rango complex inh inconclusive, Rango dissoc inh inconclusive
COc1ccc(S(=O)(=O)N2CCC(C(=O)NCCC(=O)NCc3cccnc3)CC2)cc1	none (no result: A549 tox, Nrf2 inh, Rango complex inh, Rango dissoc inh)
Cc1ccccc1OCc1nc2ccccc2c(=O)n1/N=C/c1c[nH]c2ccccc12	A549 tox inconclusive, Nrf2 inh inconclusive, Rango complex inh inconclusive
NC(=S)NN=Cc1nccc2c(N)cccc12	none (no result: A549 tox, Nrf2 inh, Rango complex inh, Rango dissoc inh)
O=C(Nc1ccc(F)cc1)c1nn(-c2ccccc2)c(=O)cc1Cl	A549 tox inconclusive, Nrf2 inh 18µM
O=C(C1=C[C@H](C2CCCCC2)C[C@H](OCCCCO)O1)N1CCN(Cc2ccc3c(c2)OCO3)CC1	A549 tox inconclusive, Nrf2 inh 18µM
O=C(CCCOc1ccc(Br)cc1)Nc1ccc(S(=O)(=O)N2CCOCC2)cc1	Nrf2 inh 15µM

Compound activity: PubChem BioAssay, National Center for Advancing Translational Sciences (NCATS)
